Holding throughout (test): PBM; 200 nM protein, PBS
Holding throughout (settings): dsDNA, one strand shown

The target of assay [1] is T1, PAX4 (Homo sapiens, UniProt O43316 9-242, R200K).
T1 sequence: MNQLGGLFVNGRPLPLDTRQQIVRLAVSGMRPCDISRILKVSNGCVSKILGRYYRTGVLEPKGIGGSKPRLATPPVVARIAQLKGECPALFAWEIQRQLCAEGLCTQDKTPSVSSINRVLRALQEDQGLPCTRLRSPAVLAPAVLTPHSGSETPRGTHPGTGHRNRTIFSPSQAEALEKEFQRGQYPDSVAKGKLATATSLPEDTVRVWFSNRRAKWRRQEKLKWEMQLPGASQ

Assay [2] addresses T2, PAX4 (Homo sapiens, UniProt O43316 9-242).
T2 sequence: T1 sequence with K192R

The target in assay [3] is T3, NKX2-6 (Homo sapiens, UniProt A6NCS4 118-204).
T3 sequence: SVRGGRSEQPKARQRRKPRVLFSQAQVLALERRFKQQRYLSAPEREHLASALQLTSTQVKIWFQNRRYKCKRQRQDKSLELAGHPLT

Assay [4] deals with T4, PAX4 (Homo sapiens, UniProt O43316 9-242, R200Q).
T4 sequence: T1 sequence with K192Q

Assay [5] concerns the target T5, PAX4 (Homo sapiens, UniProt O43316 9-242, F177V).
T5 sequence: T1 sequence with F169V, K192R

For assay [6], the target named is T6, PAX4 (Homo sapiens, UniProt O43316 9-242, F177Y).
T6 sequence: T1 sequence with F169Y, K192R

Assay [7] addresses T7, NKX2-6 (Homo sapiens, UniProt A6NCS4 118-204, F151L).
T7 sequence: T3 sequence with F34L

The target in assay [8] is T8, PAX4 (Homo sapiens, UniProt O43316 9-242, R227W).
T8 sequence: T1 sequence with K192R, R219W

For assay [9], the target named is HOXA2 (Homo sapiens, UniProt O43364 129-215, R185T).
Sequence of HOXA2 (Homo sapiens, UniProt O43364 129-215, R185T) (O43364 129-215 R185T): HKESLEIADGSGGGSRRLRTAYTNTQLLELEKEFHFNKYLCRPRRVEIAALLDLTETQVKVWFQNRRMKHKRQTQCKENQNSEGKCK
Assay [10] deals with ALX3 (Homo sapiens, UniProt O95076 139-225, N203Q).
Sequence of ALX3 (Homo sapiens, UniProt O95076 139-225, N203Q) (O95076 139-225 N203Q): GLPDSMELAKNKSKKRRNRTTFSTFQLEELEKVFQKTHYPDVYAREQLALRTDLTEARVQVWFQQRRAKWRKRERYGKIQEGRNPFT
The target of assay [11] is HOXA2 (Homo sapiens, UniProt O43364 129-215, R185K).
Sequence of HOXA2 (Homo sapiens, UniProt O43364 129-215, R185K) (O43364 129-215 R185K): as the sequence (O43364 129-215 R185T) above, with T57K counted along it
Assay [12] deals with ALX3 (Homo sapiens, UniProt O95076 139-225).
Sequence of ALX3 (Homo sapiens, UniProt O95076 139-225) (O95076 139-225): as the sequence (O95076 139-225 N203Q) above, with Q65N counted along it
Assay [13] concerns the target ALX3 (Homo sapiens, UniProt O95076 139-225, L168Q).
In assay [14] the target is ALX3 (Homo sapiens, UniProt O95076 139-225, L168V).
Sequence of ALX3 (Homo sapiens, UniProt O95076 139-225, L168V) (O95076 139-225 L168V): as the sequence (O95076 139-225 N203Q) above, with L30V, Q65N counted along it
Assay [15] addresses HOXA2 (Homo sapiens, UniProt O43364 129-215, Y150S).
For assay [16], the target named is ALX3 (Homo sapiens, UniProt O95076 139-225, N203S).
Sequence of ALX3 (Homo sapiens, UniProt O95076 139-225, N203S) (O95076 139-225 N203S): as the sequence (O95076 139-225 N203Q) above, with Q65S counted along it
Assay [17] addresses HOXA2 (Homo sapiens, UniProt O43364 129-215).
Assay [18] concerns the target PITX2 (Homo sapiens, UniProt Q99697 72-157).
Assay [19] deals with HOXB9 (Homo sapiens, UniProt P17482 171-250).
Sequence of HOXB9 (Homo sapiens, UniProt P17482 171-250) (P17482 171-250): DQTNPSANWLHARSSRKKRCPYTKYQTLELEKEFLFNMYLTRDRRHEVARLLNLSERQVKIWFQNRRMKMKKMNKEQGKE
In assay [20] the target is HOXB9 (Homo sapiens, UniProt P17482 171-250, R186Q).
Sequence of HOXB9 (Homo sapiens, UniProt P17482 171-250, R186Q) (P17482 171-250 R186Q): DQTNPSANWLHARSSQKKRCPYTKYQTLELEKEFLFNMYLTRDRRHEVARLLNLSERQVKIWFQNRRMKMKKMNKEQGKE
Assay [21] addresses HOXD13 (Homo sapiens, UniProt P35453 263-343, T313R).
Assay [22] concerns the target HOXD13 (Homo sapiens, UniProt P35453 263-343).
The target in assay [23] is HOXD13 (Homo sapiens, UniProt P35453 263-343, T313A).
Sequence of HOXD13 (Homo sapiens, UniProt P35453 263-343, T313A) (P35453 263-343 T313A): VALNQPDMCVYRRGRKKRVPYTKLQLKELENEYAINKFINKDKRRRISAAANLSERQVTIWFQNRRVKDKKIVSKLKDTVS
The target in assay [24] is T9, NKX2-6 (Homo sapiens, UniProt A6NCS4 118-204, R150C).
T9 sequence: T3 sequence with R33C

For assay [25], the target named is MSX2 (Homo sapiens, UniProt P35548 130-214, R199I).
Sequence of MSX2 (Homo sapiens, UniProt P35548 130-214, R199I) (P35548 130-214 R199I): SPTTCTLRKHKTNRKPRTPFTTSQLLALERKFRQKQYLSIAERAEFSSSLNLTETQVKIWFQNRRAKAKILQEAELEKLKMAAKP
Assay [26] addresses MSX2 (Homo sapiens, UniProt P35548 130-214).
For assay [27], the target named is MSX2 (Homo sapiens, UniProt P35548 130-214, F161Y).
Sequence of MSX2 (Homo sapiens, UniProt P35548 130-214, F161Y) (P35548 130-214 F161Y): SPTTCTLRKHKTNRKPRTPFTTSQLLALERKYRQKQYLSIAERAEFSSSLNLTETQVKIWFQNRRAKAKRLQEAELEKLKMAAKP

Residue numbers refer to the chain shown, from its start.

Sequence of HOXA2 (Homo sapiens, UniProt O43364 129-215, Y150S) (O43364 129-215 Y150S): as the sequence (O43364 129-215 R185T) above, with Y22S, T57R counted along it
Sequence of HOXA2 (Homo sapiens, UniProt O43364 129-215) (O43364 129-215): as the sequence (O43364 129-215 R185T) above, with T57R counted along it
Sequence of ALX3 (Homo sapiens, UniProt O95076 139-225, L168Q) (O95076 139-225 L168Q): as the sequence (O95076 139-225 N203Q) above, with L30Q, Q65N counted along it
Sequence of MSX2 (Homo sapiens, UniProt P35548 130-214) (P35548 130-214): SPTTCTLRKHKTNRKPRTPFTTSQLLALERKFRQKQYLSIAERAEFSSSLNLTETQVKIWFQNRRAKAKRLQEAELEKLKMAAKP
Sequence of HOXD13 (Homo sapiens, UniProt P35453 263-343) (P35453 263-343): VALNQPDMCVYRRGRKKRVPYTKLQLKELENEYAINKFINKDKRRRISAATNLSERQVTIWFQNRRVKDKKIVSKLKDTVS
Sequence of HOXD13 (Homo sapiens, UniProt P35453 263-343, T313R) (P35453 263-343 T313R): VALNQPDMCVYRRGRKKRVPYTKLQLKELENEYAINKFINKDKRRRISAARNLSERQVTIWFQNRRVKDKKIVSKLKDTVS

In the case of CGTCCCCC, the binding signal in assay [1] is 9.1 upbm affinity estimate (log intensity, higher = more binding, comparable within an allelic series); in assay [2] it was 9.14 upbm affinity estimate (log intensity, higher = more binding, comparable within an allelic series); in assay [3], 9.4 upbm affinity estimate (log intensity, higher = more binding, comparable within an allelic series); in [4], 9.11 upbm affinity estimate (log intensity, higher = more binding, comparable within an allelic series); in assay [5], 9.08 upbm affinity estimate (log intensity, higher = more binding, comparable within an allelic series); in [6] it was 9.19 upbm affinity estimate (log intensity, higher = more binding, comparable within an allelic series). Moreover, the binding signal is 9.03 upbm affinity estimate (log intensity, higher = more binding, comparable within an allelic series) in [7] and 9.21 upbm affinity estimate (log intensity, higher = more binding, comparable within an allelic series) in assay [8].
As for GGGGGGGA, the binding signal is 9.06 upbm affinity estimate (log intensity, higher = more binding, comparable within an allelic series) in assay [1]; 9.13 upbm affinity estimate (log intensity, higher = more binding, comparable within an allelic series) in assay [2]; 6.89 upbm affinity estimate (log intensity, higher = more binding, comparable within an allelic series) in [9]; 7.53 upbm affinity estimate (log intensity, higher = more binding, comparable within an allelic series) in [10]; 9.12 upbm affinity estimate (log intensity, higher = more binding, comparable within an allelic series) in [4]; 9.81 upbm affinity estimate (log intensity, higher = more binding, comparable within an allelic series) in assay [11]. Besides, the binding signal in assay [5] is 9.01 upbm affinity estimate (log intensity, higher = more binding, comparable within an allelic series); in assay [12], 7.53 upbm affinity estimate (log intensity, higher = more binding, comparable within an allelic series); in assay [6], 9.15 upbm affinity estimate (log intensity, higher = more binding, comparable within an allelic series); in [13], 7.42 upbm affinity estimate (log intensity, higher = more binding, comparable within an allelic series); in assay [14] it was 7.45 upbm affinity estimate (log intensity, higher = more binding, comparable within an allelic series); in assay [8], 9.15 upbm affinity estimate (log intensity, higher = more binding, comparable within an allelic series). For the same sequence, the binding signal is 10.2 upbm affinity estimate (log intensity, higher = more binding, comparable within an allelic series) in [15]; 7.55 upbm affinity estimate (log intensity, higher = more binding, comparable within an allelic series) in assay [16]; 7.05 upbm affinity estimate (log intensity, higher = more binding, comparable within an allelic series) in assay [17].
For the sequence GCGCCACC, the binding signal was 9.38 upbm affinity estimate (log intensity, higher = more binding, comparable within an allelic series) in assay [1]; 9.4 upbm affinity estimate (log intensity, higher = more binding, comparable within an allelic series) in assay [2]; 9.4 upbm affinity estimate (log intensity, higher = more binding, comparable within an allelic series) in [4]; 7.93 upbm affinity estimate (log intensity, higher = more binding, comparable within an allelic series) in assay [18]; 9.23 upbm affinity estimate (log intensity, higher = more binding, comparable within an allelic series) in assay [5]; 9.26 upbm affinity estimate (log intensity, higher = more binding, comparable within an allelic series) in assay [6]. The binding signal in [8] is 9.32 upbm affinity estimate (log intensity, higher = more binding, comparable within an allelic series).
Turning to CCCTAATA, the binding signal in assay [1] was 11.3 upbm affinity estimate (log intensity, higher = more binding, comparable within an allelic series); in assay [2], 11.6 upbm affinity estimate (log intensity, higher = more binding, comparable within an allelic series); in [19], 10.3 upbm affinity estimate (log intensity, higher = more binding, comparable within an allelic series); in assay [10], 8.25 upbm affinity estimate (log intensity, higher = more binding, comparable within an allelic series); in [4], 11.2 upbm affinity estimate (log intensity, higher = more binding, comparable within an allelic series); in [5], 10.2 upbm affinity estimate (log intensity, higher = more binding, comparable within an allelic series). Moreover, the binding signal is 10.9 upbm affinity estimate (log intensity, higher = more binding, comparable within an allelic series) in assay [12]; 10.5 upbm affinity estimate (log intensity, higher = more binding, comparable within an allelic series) in assay [6]; 8.97 upbm affinity estimate (log intensity, higher = more binding, comparable within an allelic series) in assay [13]; 10.2 upbm affinity estimate (log intensity, higher = more binding, comparable within an allelic series) in assay [20]; 8.89 upbm affinity estimate (log intensity, higher = more binding, comparable within an allelic series) in [14]; 10.6 upbm affinity estimate (log intensity, higher = more binding, comparable within an allelic series) in assay [8]. Besides, in assay [16], the binding signal is 8.32 upbm affinity estimate (log intensity, higher = more binding, comparable within an allelic series).
Consider CAAGCCCC, for which the binding signal is 9.27 upbm affinity estimate (log intensity, higher = more binding, comparable within an allelic series) in [1]; 9.32 upbm affinity estimate (log intensity, higher = more binding, comparable within an allelic series) in assay [2]; 9.5 upbm affinity estimate (log intensity, higher = more binding, comparable within an allelic series) in assay [21]; 9.37 upbm affinity estimate (log intensity, higher = more binding, comparable within an allelic series) in [4]; 9.54 upbm affinity estimate (log intensity, higher = more binding, comparable within an allelic series) in assay [22]; 9.26 upbm affinity estimate (log intensity, higher = more binding, comparable within an allelic series) in assay [5]. Moreover, the binding signal is 9.29 upbm affinity estimate (log intensity, higher = more binding, comparable within an allelic series) in [6]; 9.61 upbm affinity estimate (log intensity, higher = more binding, comparable within an allelic series) in assay [23]; 9.3 upbm affinity estimate (log intensity, higher = more binding, comparable within an allelic series) in assay [8].
Consider CGGAGGGC, for which the binding signal in assay [1] was 9.09 upbm affinity estimate (log intensity, higher = more binding, comparable within an allelic series); in assay [2] it was 9.28 upbm affinity estimate (log intensity, higher = more binding, comparable within an allelic series); in assay [9], 7.21 upbm affinity estimate (log intensity, higher = more binding, comparable within an allelic series); in [4], 9.19 upbm affinity estimate (log intensity, higher = more binding, comparable within an allelic series); in assay [18], 7.96 upbm affinity estimate (log intensity, higher = more binding, comparable within an allelic series); in assay [11], 10.3 upbm affinity estimate (log intensity, higher = more binding, comparable within an allelic series). For the same sequence, the binding signal in assay [5] is 9.08 upbm affinity estimate (log intensity, higher = more binding, comparable within an allelic series); in assay [6], 9 upbm affinity estimate (log intensity, higher = more binding, comparable within an allelic series); in [8], 9.1 upbm affinity estimate (log intensity, higher = more binding, comparable within an allelic series); in [15], 10.3 upbm affinity estimate (log intensity, higher = more binding, comparable within an allelic series); in [17], 7.24 upbm affinity estimate (log intensity, higher = more binding, comparable within an allelic series).
As for TGAATTAA, the binding signal in [1] was 11.8 upbm affinity estimate (log intensity, higher = more binding, comparable within an allelic series); in assay [2], 12.3 upbm affinity estimate (log intensity, higher = more binding, comparable within an allelic series); in [9], 11.1 upbm affinity estimate (log intensity, higher = more binding, comparable within an allelic series); in assay [4] it was 11.9 upbm affinity estimate (log intensity, higher = more binding, comparable within an allelic series); in [18], 11.2 upbm affinity estimate (log intensity, higher = more binding, comparable within an allelic series); in assay [11], 12.5 upbm affinity estimate (log intensity, higher = more binding, comparable within an allelic series). Moreover, the binding signal is 10.6 upbm affinity estimate (log intensity, higher = more binding, comparable within an allelic series) in [5]; 11.1 upbm affinity estimate (log intensity, higher = more binding, comparable within an allelic series) in assay [6]; 10.8 upbm affinity estimate (log intensity, higher = more binding, comparable within an allelic series) in [15]; 11.1 upbm affinity estimate (log intensity, higher = more binding, comparable within an allelic series) in assay [17].
For the sequence ATTATTTC, the binding signal in assay [1] was 10.8 upbm affinity estimate (log intensity, higher = more binding, comparable within an allelic series); in assay [2], 11.1 upbm affinity estimate (log intensity, higher = more binding, comparable within an allelic series); in [4] it was 10.9 upbm affinity estimate (log intensity, higher = more binding, comparable within an allelic series); in assay [5], 10.4 upbm affinity estimate (log intensity, higher = more binding, comparable within an allelic series).
Consider CCGCCCCG, for which the binding signal in assay [1] is 9.25 upbm affinity estimate (log intensity, higher = more binding, comparable within an allelic series); in assay [2], 9.35 upbm affinity estimate (log intensity, higher = more binding, comparable within an allelic series); in assay [24], 9.69 upbm affinity estimate (log intensity, higher = more binding, comparable within an allelic series); in [4] it was 9.16 upbm affinity estimate (log intensity, higher = more binding, comparable within an allelic series); in [5], 9.13 upbm affinity estimate (log intensity, higher = more binding, comparable within an allelic series); in assay [6] it was 9.21 upbm affinity estimate (log intensity, higher = more binding, comparable within an allelic series). In [8], the binding signal was 9.44 upbm affinity estimate (log intensity, higher = more binding, comparable within an allelic series).
In the case of GGCTTCCA, the binding signal was 9.19 upbm affinity estimate (log intensity, higher = more binding, comparable within an allelic series) in [1]; 9.03 upbm affinity estimate (log intensity, higher = more binding, comparable within an allelic series) in assay [2]; 7.05 upbm affinity estimate (log intensity, higher = more binding, comparable within an allelic series) in assay [9]; 9.42 upbm affinity estimate (log intensity, higher = more binding, comparable within an allelic series) in [4]; 10.4 upbm affinity estimate (log intensity, higher = more binding, comparable within an allelic series) in assay [11]; 9.33 upbm affinity estimate (log intensity, higher = more binding, comparable within an allelic series) in assay [5]. In addition, the binding signal in assay [6] was 9.37 upbm affinity estimate (log intensity, higher = more binding, comparable within an allelic series); in assay [8], 9.41 upbm affinity estimate (log intensity, higher = more binding, comparable within an allelic series); in [15] it was 10.5 upbm affinity estimate (log intensity, higher = more binding, comparable within an allelic series); in assay [17], 7.18 upbm affinity estimate (log intensity, higher = more binding, comparable within an allelic series).
Turning to CCGGGGGA, the binding signal is 9.19 upbm affinity estimate (log intensity, higher = more binding, comparable within an allelic series) in assay [1]; 9.35 upbm affinity estimate (log intensity, higher = more binding, comparable within an allelic series) in assay [2]; 9.52 upbm affinity estimate (log intensity, higher = more binding, comparable within an allelic series) in assay [25]; 9.16 upbm affinity estimate (log intensity, higher = more binding, comparable within an allelic series) in [4]; 9.14 upbm affinity estimate (log intensity, higher = more binding, comparable within an allelic series) in [5]; 9.61 upbm affinity estimate (log intensity, higher = more binding, comparable within an allelic series) in [26]. Besides, the binding signal is 9.09 upbm affinity estimate (log intensity, higher = more binding, comparable within an allelic series) in assay [6]; 9.5 upbm affinity estimate (log intensity, higher = more binding, comparable within an allelic series) in assay [27]; 9.22 upbm affinity estimate (log intensity, higher = more binding, comparable within an allelic series) in [8].
